The subject of assay [1] is Saccharomyces cerevisiae BY4741 SeMeCo community. As to the kind of experiment: mean cell size (pixel area) (pixels); higher = larger cells. Conditions: 10 µM; 24 h; SM minimal medium. The method in brief: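 A fluorescent Saccharomyces cerevisiae BY4741 community carrying four plasmids was used, with each plasmid complementing one auxotrophy and bearing a fluorescent marker. An overnight preculture at OD600 = 1.0 was diluted to OD600 = 0.3, and 70 µl went into 384-well plates acoustically predosed with drug (final 10 µM) in SM medium for 24 h. After paraformaldehyde fixation, cells were imaged by automated confocal microscopy and analysed in Harmony, giving the mean cell pixel area per well. Each value is the average of 3 replicates. Same SeMeCo high-content imaging drug screen: Selleck FDA-approved drugs at 10 µM, 24 h in SM medium, 384-well plates, 3 replicates.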

For assay [2] the test system is unchanged. Description: z-score of prototroph abundance vs DMSO median; higher = larger share of this subpopulation than in DMSO controls. Conditions: 10 µM; 24 h; SM minimal medium; subpopulation (auxotrophy): Prototroph. The method in brief: (§1)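 Scoring was based on each subpopulation's abundance, expressed as a z-score against the vehicle-well median. A Saccharomyces cerevisiae BY4741 community with four plasmids, each restoring one auxotrophy and encoding a distinct fluorescent protein, was pre-grown overnight to OD600 1.0, diluted to 0.3, and added at 70 µl to 384-well plates acoustically predosed with library drugs (10 µM final). It then grew 24 h in minimal SM medium before paraformaldehyde fixation and automated confocal microscopy, with single-auxotroph fluorescent strains setting thresholds and autofluorescence correction.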

Assay [3] shares this test system. As to the kind of experiment: z-score of subpopulation abundance vs DMSO median, subpopulation auxotrophic for M; higher = larger share of this subpopulation than in DMSO controls. The conditions noted are these: 10 µM; 24 h; SM minimal medium; subpopulation (auxotrophy): M. The essentials: as §1
The test system is the same in assay [4]. Description: z-score of subpopulation abundance vs DMSO median, subpopulation auxotrophic for L; higher = larger share of this subpopulation than in DMSO controls. The conditions noted are these: 10 µM; 24 h; SM minimal medium; subpopulation (auxotrophy): L. The method in brief:
as §1

Assay [5] shares this test system. As to the kind of experiment: z-score of subpopulation abundance vs DMSO median, subpopulation auxotrophic for U; higher = larger share of this subpopulation than in DMSO controls. The conditions noted are these: 10 µM; 24 h; SM minimal medium; subpopulation (auxotrophy): U. The essentials: as §1
Assay [6] shares this test system. As to the kind of experiment: z-score of subpopulation abundance vs DMSO median, subpopulation auxotrophic for H; higher = larger share of this subpopulation than in DMSO controls. Conditions: 10 µM; 24 h; SM minimal medium; subpopulation (auxotrophy): H. The method in brief: as §1
The test system is the same in assay [7]. As to the kind of experiment: z-score of subpopulation abundance vs DMSO median, subpopulation auxotrophic for LU; higher = larger share of this subpopulation than in DMSO controls. The conditions noted are these: 10 µM; 24 h; SM minimal medium; subpopulation (auxotrophy): LU. The method in brief:
as §1

For assay [8] the test system is unchanged. Description: z-score of subpopulation abundance vs DMSO median, subpopulation auxotrophic for LM; higher = larger share of this subpopulation than in DMSO controls. The conditions noted are these: 10 µM; 24 h; SM minimal medium; subpopulation (auxotrophy): LM. The method in brief:
as §1

Assay [9] shares this test system. As to the kind of experiment: z-score of subpopulation abundance vs DMSO median, subpopulation auxotrophic for HM; higher = larger share of this subpopulation than in DMSO controls. The conditions noted are these: 10 µM; 24 h; SM minimal medium; subpopulation (auxotrophy): HM. The essentials:
as §1

Assay [10] has the same test system. As to the kind of experiment: z-score of subpopulation abundance vs DMSO median, subpopulation auxotrophic for HU; higher = larger share of this subpopulation than in DMSO controls. The conditions noted are these: 10 µM; 24 h; SM minimal medium; subpopulation (auxotrophy): HU. The essentials:
as §1

For assay [11] the test system is unchanged. Description: z-score of subpopulation abundance vs DMSO median, subpopulation auxotrophic for UM; higher = larger share of this subpopulation than in DMSO controls. Conditions: 10 µM; 24 h; SM minimal medium; subpopulation (auxotrophy): UM. The method in brief: as §1
The test system is the same in assay [12]. As to the kind of experiment: z-score of subpopulation abundance vs DMSO median, subpopulation auxotrophic for HL; higher = larger share of this subpopulation than in DMSO controls. Conditions: 10 µM; 24 h; SM minimal medium; subpopulation (auxotrophy): HL. The method in brief: as §1
Assay [13] shares this test system. Description: z-score of subpopulation abundance vs DMSO median, subpopulation auxotrophic for HLU; higher = larger share of this subpopulation than in DMSO controls. Conditions: 10 µM; 24 h; SM minimal medium; subpopulation (auxotrophy): HLU. The method in brief: as §1
For assay [14] the test system is unchanged. As to the kind of experiment: z-score of subpopulation abundance vs DMSO median, subpopulation auxotrophic for HLM; higher = larger share of this subpopulation than in DMSO controls. Conditions: 10 µM; 24 h; SM minimal medium; subpopulation (auxotrophy): HLM. The method in brief:
as §1

Assay [15] has the same test system. Description: z-score of subpopulation abundance vs DMSO median, subpopulation auxotrophic for HUM; higher = larger share of this subpopulation than in DMSO controls. The conditions noted are these: 10 µM; 24 h; SM minimal medium; subpopulation (auxotrophy): HUM. The essentials: as §1
Assay [16] has the same test system. Description: z-score of subpopulation abundance vs DMSO median, subpopulation auxotrophic for LUM; higher = larger share of this subpopulation than in DMSO controls. The conditions noted are these: 10 µM; 24 h; SM minimal medium; subpopulation (auxotrophy): LUM. The essentials: as §1
For assay [17] the test system is unchanged. Description: z-score of subpopulation abundance vs DMSO median, subpopulation auxotrophic for HLUM; higher = larger share of this subpopulation than in DMSO controls. The conditions noted are these: 10 µM; 24 h; SM minimal medium; subpopulation (auxotrophy): HLUM. The method in brief: as §1

± gives the standard deviation of the averaged measurements.

Turning to `NC(CO)(CO)CO` [Trometamol], in [1], the mean cell size was determined as 12.2 ± 0.18. Moreover, in assay [2], the “z-score of prototroph abundance” value was -0.35. In addition, the “z-score of subpopulation abundance” value was 0.08 in assay [3]; 0.58 in assay [4]; 0.6 in assay [5]; -0.42 in [6]; 0.36 in assay [7]; -0.62 in assay [8]. For the same compound, the “z-score of subpopulation abundance” value in assay [9] was -0.48; in assay [10], 0.55; in assay [11], 0.88; in [12], 0; in assay [13], -0.13; in [14], -0.69. Also, the “z-score of subpopulation abundance” value in [15] was -0.08; in assay [16], 0.42; in assay [17], -0.35.

In turn, `Cc1nnc(SCC2=C(C(=O)O)N3C(=O)[C@@H](NC(=O)Cn4cc(Cl)c(=O)c(Cl)c4)[C@H]3SC2)s1` [Cefazedone] gave a mean cell size in [1] of 12.5 ± 0.39. Further, the “z-score of prototroph abundance” value in [2] is 0.73. The “z-score of subpopulation abundance” value was 0.65 in [3]; -0.83 in assay [4]; -0.01 in assay [5]; -0.61 in assay [6]; -0.24 in assay [7]; -0.95 in [8]. The “z-score of subpopulation abundance” value in assay [9] was 0.02; in assay [10] it was -0.74; in assay [11] it was -0.27; in [12], -1.2; in assay [13] it was -1.4; in assay [14], -0.49. Moreover, the “z-score of subpopulation abundance” value in assay [15] is 0.05; in [16], -1.02; in [17], -0.54.

In [1], `CCCCCOc1ccc(-c2cc(-c3ccc(C(=O)N[C@H]4C[C@@H](O)[C@@H](O)NC(=O)[C@@H]5[C@@H](O)[C@@H](C)CN5C(=O)[C@H]([C@H](O)CC(N)=O)NC(=O)[C@H]([C@H](O)[C@@H](O)c5ccc(O)c(OS(=O)(=O)O)c5)NC(=O)[C@@H]5C[C@@H](O)CN5C(=O)[C@H]([C@@H](C)O)NC4=O)cc3)no2)cc1` [Micafungin Sodium] came in with a mean cell size of 12.4 ± 0.26. Also, the “z-score of prototroph abundance” value in [2] is -14.6. Besides, the “z-score of subpopulation abundance” value in assay [3] is -8.01; in assay [4], 5.22; in [5], -1.73; in [6], 27.4; in assay [7] it was 1.46; in assay [8] it was 0.72. In addition, the “z-score of subpopulation abundance” value in assay [9] came out at 1.38; in assay [10], 13.2; in assay [11], 1.81; in assay [13], 12; in [14], 61.8; in assay [15] it was 13.9. Further, the “z-score of subpopulation abundance” value in assay [16] is 4.1; in assay [17] it was 86.5.

For `CCOC(=O)C1=C(COCCN)NC(C)=C(C(=O)OC)C1c1ccccc1Cl` (stereo not given) [Amlodipine], the mean cell size in [1] is 13 ± 0.37. The “z-score of prototroph abundance” value in assay [2] was 2.13. The “z-score of subpopulation abundance” value in assay [3] was 3.04; in [4], 4.02; in assay [5], -7; in assay [6], 3.95; in assay [7], -7.07; in assay [8], 8.35. Further, the “z-score of subpopulation abundance” value in assay [9] is 4.86; in assay [10], -7.36; in assay [11], -8.26; in assay [13], -3.87; in assay [14], 9.49; in [15], -6.23. The entries for the “z-score of subpopulation abundance” value in [16] and in assay [17] were -4.72 and -1.8, respectively.

The compound `Oc1ccc(Cl)c2cccnc12` [Cloxiquine] showed a mean cell size in assay [1] of 14.28 ± 0.12. In addition, the “z-score of prototroph abundance” value in assay [2] is -17.6. For the same compound, the “z-score of subpopulation abundance” value in [3] was 5.82; in assay [4], -1.33; in assay [5], -1.71; in assay [6] it was 13.1; in [7] it was 6.41; in [8], 8.36. In addition, the “z-score of subpopulation abundance” value in assay [9] amounted to 26.6; in assay [10] it was 11.8; in assay [11] it was 6.45; in assay [12], 17.4; in [13], 17.6; in [14] it was 64. Besides, the “z-score of subpopulation abundance” value turned out to be 14.5 in assay [15], 22.1 in assay [16] and 43.7 in assay [17].

For the compound `O=C(O)CCC(=O)Nc1ccc(S(=O)(=O)Nc2nccs2)cc1` [Succinylsulfathiazole], the mean cell size in assay [1] was found to be 12.52 ± 0.1. Besides, in assay [2], the “z-score of prototroph abundance” value worked out at 0.73. Moreover, the “z-score of subpopulation abundance” value in assay [3] is -0.13; in assay [4] it was -0.22; in [5] it was 0.33; in [6] it was -1.14; in assay [7], -0.4; in assay [8], -0.35. The “z-score of subpopulation abundance” value is -0.78 in [9]; -0.31 in assay [10]; 0.02 in assay [11]; -0.84 in assay [12]; -0.43 in assay [13]; -1.01 in assay [14]. In addition, the “z-score of subpopulation abundance” value was -0.33 in assay [15], -0.95 in assay [16] and -0.62 in assay [17].

(Values after the supplement of paper PMC8975748.)
